# Measured values taken from the supplement of paper PMC8728848.
# This is one part of a sample in which the strongest signals are shown more often than they occur.
# Experiments:
# Experiment in all cases: glycan array binding signal (z-score within array); higher = stronger binding
# [1] = test system: Neu5Ac(a2-3)Gal(b1-4)GlcNAc(b1-2)Man(a1-3)[GlcNAc(b1-2)Man(b1-4)GlcNAc(b1-2)Man(a1-6)]Man(b1-4)GlcNAc(b1-4)GlcNAc; conditions: glycan notation: IUPAC condensed, linker removed
# Procedure, shortened: (§1)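 The binding signal is a Z-score computed within each array. Data were drawn from 3228 arrays in the Consortium for Functional Glycomics database, restricted to those with a known protein sequence. Scores were averaged over arrays of the same protein sequence at different concentrations or buffers, and over linkers, and negative values can be taken as non-binding.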
# [2] = test system: Neu5Ac(a2-3)Gal(b1-4)GlcNAc(b1-3)Gal(b1-3)GlcNAc; conditions: glycan notation: IUPAC condensed, linker removed
# Procedure, shortened: as §1
# [3] = test system: Neu5Ac(a2-3)Gal(b1-4)GlcNAc(b1-2)Man(a1-3)[GlcNAc(b1-4)][Neu5Ac(a2-3)Gal(b1-4)GlcNAc(b1-2)Man(a1-6)]Man(b1-4)GlcNAc(b1-4)GlcNAc; conditions: glycan notation: IUPAC condensed, linker removed
# Procedure, shortened: as §1
# [4] = test system: Neu5Ac(a2-3)Gal(b1-4)GlcNAc(b1-2)Man(a1-3)[Neu5Ac(a2-3)Gal(b1-4)GlcNAc(b1-2)Man(a1-6)]Man(b1-4)GlcNAc(b1-4)[Fuc(a1-6)]GlcNAc; conditions: glycan notation: IUPAC condensed, linker removed; mutation: R125K
# Procedure, shortened: as §1
# [5] = test system: Neu5Ac(a2-3)Gal(b1-4)GlcNAc(b1-2)[Neu5Ac(a2-3)Gal(b1-4)GlcNAc(b1-4)]Man(a1-3)[GlcNAc(b1-4)][Neu5Ac(a2-3)Gal(b1-4)GlcNAc(b1-4)Man(a1-6)]Man(b1-4)GlcNAc(b1-4)GlcNAc; conditions: glycan notation: IUPAC condensed, linker removed; mutation: R125K
# Procedure, shortened: as §1
# [6] = test system: Neu5Ac(a2-3)Gal(b1-4)GlcNAc(b1-2)[Neu5Ac(a2-3)Gal(b1-4)GlcNAc(b1-6)]Man(a1-6)[Neu5Ac(a2-3)Gal(b1-4)GlcNAc(b1-2)Man(a1-3)]Man(b1-4)GlcNAc(b1-4)GlcNAc; conditions: glycan notation: IUPAC condensed, linker removed
# Procedure, shortened: as §1
# [7] = test system: Neu5Ac(a2-3)Gal(b1-4)GlcNAc(b1-3)Gal(b1-4)GlcNAc(b1-2)Man(a1-3)[Neu5Ac(a2-3)Gal(b1-4)GlcNAc(b1-3)Gal(b1-4)GlcNAc(b1-2)Man(a1-6)]Man(b1-4)GlcNAc(b1-4)GlcNAc; conditions: glycan notation: IUPAC condensed, linker removed; mutation: R125K
# Procedure, shortened: as §1
# [8] = test system: Neu5Ac(a2-3)Gal(b1-4)GlcNAc(b1-2)Man(a1-3)[Neu5Ac(a2-6)Gal(b1-4)GlcNAc(b1-2)Man(a1-6)]Man(b1-4)GlcNAc(b1-4)GlcNAc; conditions: glycan notation: IUPAC condensed, linker removed
# Procedure, shortened: as §1
# [9] = test system: Neu5Ac(a2-3)Gal(b1-4)GlcNAc(b1-3)Gal(b1-4)GlcNAc(b1-3)Gal(b1-4)GlcNAc(b1-2)Man(a1-3)[Neu5Ac(a2-3)Gal(b1-4)GlcNAc(b1-3)Gal(b1-4)GlcNAc(b1-3)Gal(b1-4)GlcNAc(b1-2)Man(a1-6)]GalNAc; conditions: glycan notation: IUPAC condensed, linker removed
# Procedure, shortened: as §1
# [10] = test system: Neu5Ac(a2-3)Gal(b1-4)GlcNAc(b1-2)[Neu5Ac(a2-3)Gal(b1-4)GlcNAc(b1-4)]Man(a1-3)[GlcNAc(b1-4)][Neu5Ac(a2-3)Gal(b1-4)GlcNAc(b1-2)[Neu5Ac(a2-3)Gal(b1-4)GlcNAc(b1-6)]Man(a1-6)]Man(b1-4)GlcNAc(b1-4)GlcNAc; conditions: glycan notation: IUPAC condensed, linker removed
# Procedure, shortened: as §1
# Avaren (Actinomycete K97), sequence (chain, as listed by the source): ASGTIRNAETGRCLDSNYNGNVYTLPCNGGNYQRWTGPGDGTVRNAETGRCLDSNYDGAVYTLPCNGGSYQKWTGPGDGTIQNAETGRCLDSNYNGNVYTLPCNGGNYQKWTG
# PILRb (Mus musculus), Q2YSF2, sequence (Q2YSF2 entry or part of it): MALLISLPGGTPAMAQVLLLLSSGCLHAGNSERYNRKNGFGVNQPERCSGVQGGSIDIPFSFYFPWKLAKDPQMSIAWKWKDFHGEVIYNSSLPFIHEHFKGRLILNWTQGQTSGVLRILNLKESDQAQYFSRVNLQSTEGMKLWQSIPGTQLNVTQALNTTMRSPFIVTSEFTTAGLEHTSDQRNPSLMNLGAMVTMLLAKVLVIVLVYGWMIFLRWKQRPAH
# Neurocan (Homo sapiens), O14594, sequence (O14594 other isoform, or with tags, fused parts or gaps): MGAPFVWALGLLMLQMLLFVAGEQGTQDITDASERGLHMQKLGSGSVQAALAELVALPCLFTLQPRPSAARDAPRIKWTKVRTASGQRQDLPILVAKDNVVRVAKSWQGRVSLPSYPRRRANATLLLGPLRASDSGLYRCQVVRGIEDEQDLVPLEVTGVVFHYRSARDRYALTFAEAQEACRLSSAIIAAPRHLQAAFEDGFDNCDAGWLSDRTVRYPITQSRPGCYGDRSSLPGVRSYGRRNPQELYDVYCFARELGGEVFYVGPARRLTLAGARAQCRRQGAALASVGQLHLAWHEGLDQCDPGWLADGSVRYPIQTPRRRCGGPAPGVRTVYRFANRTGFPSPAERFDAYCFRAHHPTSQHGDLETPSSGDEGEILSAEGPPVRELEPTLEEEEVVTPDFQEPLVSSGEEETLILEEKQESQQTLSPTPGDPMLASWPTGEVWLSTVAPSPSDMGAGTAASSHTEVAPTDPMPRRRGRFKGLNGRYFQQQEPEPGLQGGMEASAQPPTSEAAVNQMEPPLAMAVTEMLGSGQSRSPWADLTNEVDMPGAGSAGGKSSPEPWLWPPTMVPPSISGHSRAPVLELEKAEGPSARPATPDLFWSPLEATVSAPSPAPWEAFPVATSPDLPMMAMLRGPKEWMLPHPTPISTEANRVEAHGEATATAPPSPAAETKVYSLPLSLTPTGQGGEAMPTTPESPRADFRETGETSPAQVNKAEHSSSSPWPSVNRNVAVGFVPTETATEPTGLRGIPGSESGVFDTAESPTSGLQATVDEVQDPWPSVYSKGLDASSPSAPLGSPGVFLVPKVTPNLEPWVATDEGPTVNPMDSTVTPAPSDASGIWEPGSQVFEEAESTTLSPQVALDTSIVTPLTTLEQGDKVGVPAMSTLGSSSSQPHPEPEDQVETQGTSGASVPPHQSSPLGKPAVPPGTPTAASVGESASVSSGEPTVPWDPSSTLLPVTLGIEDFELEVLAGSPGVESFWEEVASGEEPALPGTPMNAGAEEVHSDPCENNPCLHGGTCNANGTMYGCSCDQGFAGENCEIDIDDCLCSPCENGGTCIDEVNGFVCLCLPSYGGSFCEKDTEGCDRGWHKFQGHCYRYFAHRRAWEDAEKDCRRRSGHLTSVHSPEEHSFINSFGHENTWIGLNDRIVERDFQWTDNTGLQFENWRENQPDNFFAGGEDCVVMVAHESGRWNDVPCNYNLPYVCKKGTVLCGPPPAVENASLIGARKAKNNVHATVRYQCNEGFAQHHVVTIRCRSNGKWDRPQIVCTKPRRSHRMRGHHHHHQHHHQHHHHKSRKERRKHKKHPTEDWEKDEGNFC
# PILRa (Mus musculus), Q2YSF3, sequence (Q2YSF3 entry or part of it): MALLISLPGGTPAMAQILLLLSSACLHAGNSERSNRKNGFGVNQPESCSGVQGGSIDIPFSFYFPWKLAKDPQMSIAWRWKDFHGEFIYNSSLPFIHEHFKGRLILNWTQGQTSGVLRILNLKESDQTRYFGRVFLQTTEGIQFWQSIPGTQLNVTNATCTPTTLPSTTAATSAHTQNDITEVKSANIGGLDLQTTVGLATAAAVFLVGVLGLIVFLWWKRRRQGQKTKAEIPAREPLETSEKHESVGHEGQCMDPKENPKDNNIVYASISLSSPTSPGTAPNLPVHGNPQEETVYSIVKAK
# 6RG (Lolium perenne), sequence (chain, as listed by the source): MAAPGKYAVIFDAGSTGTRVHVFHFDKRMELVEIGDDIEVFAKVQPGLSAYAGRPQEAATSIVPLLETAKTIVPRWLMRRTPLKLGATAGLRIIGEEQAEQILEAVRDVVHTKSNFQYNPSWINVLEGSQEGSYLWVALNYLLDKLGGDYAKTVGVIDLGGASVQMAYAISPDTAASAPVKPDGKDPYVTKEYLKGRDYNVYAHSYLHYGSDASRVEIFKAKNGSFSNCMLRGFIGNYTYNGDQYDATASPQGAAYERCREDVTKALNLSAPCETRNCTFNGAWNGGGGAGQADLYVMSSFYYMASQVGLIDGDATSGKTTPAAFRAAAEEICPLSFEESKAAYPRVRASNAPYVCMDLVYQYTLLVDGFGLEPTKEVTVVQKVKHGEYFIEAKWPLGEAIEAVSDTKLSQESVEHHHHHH
substance,measurement,setting,value
"PILRb (Mus musculus), Q2YSF2",glycan array binding signal (z-score),[1],-0.119
"Neurocan (Homo sapiens), O14594",glycan array binding signal (z-score),[2],0.948
"Siglec-8 (Homo sapiens), Q9NYZ4",glycan array binding signal (z-score),[3],-0.203
same,glycan array binding signal (z-score),[4],0.029
same,glycan array binding signal (z-score),[5],0.406
same,glycan array binding signal (z-score),[6],0.635
same,glycan array binding signal (z-score),[7],-0.161
6RG (Lolium perenne),glycan array binding signal (z-score),[8],-0.191
Avaren (Actinomycete K97),glycan array binding signal (z-score),[8],-0.137
same,glycan array binding signal (z-score),[9],0.039
MpAFP RI GFP (Marinomonas primoryensis),glycan array binding signal (z-score),[10],-0.808
"PILRa (Mus musculus), Q2YSF3",glycan array binding signal (z-score),[1],-0.185
